The source of these data is PubChem BioAssay.

Where “and” joins values, the source holds several entries; their conditions need not be identical. Equal values may be shown once. The source holds several records for some structures; these can differ, active in one and inactive in another. Calls of active or inactive are those of the source. Rule as the data show it, unless noted: active = parasite load remaining mostly below about 12% (no sharp cut-off); inactive = mostly above about 10%.

A short description of one test: compounds altering viability of human ES cells (AID 493140; call rule not given here;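 also: cells exposed to compounds for four days before counting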). Conditions: human embryonic stem cell survival screen; stronger effect = higher value.
For `Cc1c(N(C)C)c(=O)n(-c2ccccc2)n1C`, the survival is 13.6 (inactive).
As for `O=C(O)[C@@H]1[C@H]2C[C@H]3c4[nH]c5ccccc5c4CCN3C[C@@H]2CC[C@@H]1O`, the survival is 2.42 (inactive).
Consider `COc1cc(N)c(Cl)cc1C(=O)NC1CCN(Cc2ccccc2)CC1`, for which the survival is 5.67 (inactive).
In the case of `Cc1cc2c(C(C)C)c(O)c(O)c(C=O)c2c(O)c1-c1c(C)cc2c(C(C)C)c(O)c(O)c(C=O)c2c1O`, the survival is 5.5 (inactive).
On the same count and under the same terms, to `CC(C)(C(=O)c1cccnc1)c1cccnc1` belongs 5 (inactive).
`CC1CC(OC(=O)C(O)c2ccccc2)CC(C)(C)N1C` (configuration not stated): the survival is 2.33 (inactive).
Turning to `CCc1c(C)[nH]c2c1C(=O)C(CN1CCOCC1)CC2` (configuration not stated), the survival was 6.5 (inactive).
On the same count and under the same terms, to `CC(C)(C)NC(=O)[C@H]1CC[C@H]2[C@@H]3CC[C@H]4NC(=O)C=C[C@]4(C)[C@H]3CC[C@]12C` belongs 7 (inactive); to `CCC(=O)O[C@]1(C(=O)SCF)[C@H](C)C[C@H]2[C@@H]3C[C@H](F)C4=CC(=O)C=C[C@]4(C)[C@@]3(F)[C@@H](O)C[C@@]21C`, 6.58 (inactive).
On to `Cc1c(Nc2ncccc2C(=O)O)cccc1C(F)(F)F`, for which the survival was 3.67 (inactive).
In the case of `CCOC(=O)OC(C)OC(=O)[C@@H]1N2C(=O)[C@@H](NC(=O)[C@H](N)c3ccccc3)[C@H]2SC1(C)C` (some centres not stated), the survival was 16.9 (inactive).
Take `CCCOc1ccc(C(=O)OCCN(CC)CC)cc1N`: the survival is 5.92 (inactive).
Regarding `N#Cc1ccc(C(c2ccc(C#N)cc2)n2cncn2)cc1`, the survival is 1.25 (inactive).
Regarding `CCCCN(CCCC)CCC(O)c1cc2c(Cl)cc(Cl)cc2c2cc(C(F)(F)F)ccc12` (configuration not stated), the survival was 1.5 (inactive).
With `CCN1CCN(C(=O)N[C@@H](C(=O)N[C@@H]2C(=O)N3C(C(=O)O)=C(CSc4nnnn4C)CS[C@H]23)c2ccc(O)cc2)C(=O)C1=O`, the survival was 9.17 (inactive).
In the case of `CCC1=C(C)CN(C(=O)NCCc2ccc(S(=O)(=O)NC(=O)NC3CCC(C)CC3)cc2)C1=O` (configuration not stated), the survival was 5.08 (inactive).
Take `CCOC(=O)n1ccn(C)c1=S`: the survival was 11.8 (inactive).
As to `CC(=O)OCC(=O)[C@@]1(O)[C@H](C)C[C@H]2[C@@H]3CCC4=CC(=O)C=C[C@]4(C)[C@@]3(F)[C@@H](O)C[C@@]21C`, the survival is 16.5 (inactive).
On the same count and under the same terms, to `COc1ccc(C(=O)c2ccccc2O)c(O)c1` belongs 1.42 (inactive); to `C[C@@H]1C[C@H]2[C@@H]3C[C@H](F)C4=CC(=O)C=C[C@]4(C)[C@@]3(F)[C@@H](O)C[C@]2(C)[C@@]1(O)C(=O)CO`, 2.17 (inactive); to `COc1cc(C)nc(-n2nc(C)cc2OC)n1`, 33.2 (inactive).
On the same count and under the same terms, to `CN1CCC(=C2c3ccccc3CCc3sccc32)CC1` belongs 5.08 (inactive).
In the case of `COc1ncnc(NS(=O)(=O)c2ccc(N)cc2)c1OC`, the survival is 14.8 (inactive).
On the same count and under the same terms, to `CC(C)N=C(N)/N=C(\N)Nc1ccc(Cl)cc1` belongs 3 (inactive); to `Cc1cccc(C)c1NC(=O)C(C)N` (configuration not stated), 11.7 (inactive); to `COc1cc(OC)c(C(=O)CCCN2CCCC2)c(OC)c1`, 9.58 (inactive).
In the case of `CCOc1cc(CC(=O)N[C@@H](CC(C)C)c2ccccc2N2CCCCC2)ccc1C(=O)O`, the survival was 7.75 (inactive).
`O=C(O)/C=C/c1ccc(Cn2ccnc2)cc1`: the survival was 12.1 (inactive).
Still for that read-out and setting: to `Nc1ncnc2c1ncn2[C@@H]1O[C@H](COP(=O)(O)O)[C@@H](O)[C@H]1O` belongs 7.33 (inactive).
On the same count and under the same terms, as for `Nc1[nH]c(=O)ncc1F`, the figure is 2.42 (inactive).
As to `Nc1ccc(S(=O)(=O)Nc2ccc(Cl)nn2)cc1`, the survival is 5.17 (inactive).
In the case of `CC[C@]12CCCN3CCc4c(n(c5ccccc45)[C@@](O)(C(=O)OC)C1)[C@@H]32`, the survival was 10.1 (inactive).
Consider `C#C[C@]1(O)CC[C@H]2[C@@H]3CCc4cc(OC)ccc4[C@H]3CC[C@@]21C`, for which the survival was 3.33 (inactive).
With `Oc1ccc(OCc2ccccc2)cc1`, the survival is 3.58 (inactive).
For `O=C(CCCCC(=O)Nc1c(I)cc(I)c(C(=O)O)c1I)Nc1c(I)cc(I)c(C(=O)O)c1I`, the survival was 5.33 (inactive).
Consider `CCCc1c(OCCCCc2nn[nH]n2)ccc(C(C)=O)c1O`, for which the survival was 110 (inactive).
Same read-out and setting: to `CNNCc1ccc(C(=O)NC(C)C)cc1` belongs 6.5 (inactive); to `C[C@H](N)[C@H](O)c1cccc(O)c1`, 28.4 (inactive).

A further test is described as follows: P. berghei load reduction in hepatocytes – cell-based, HepG2, luciferase luminescence, HepG2 viability, primary screen (AID 624349).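 Also: 100% = mean of DMSO negative control wells on the same plate.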 As to conditions: P. berghei liver stage in HepG2, luciferase luminescence, concentration not given here; parasite load remaining: stronger effect = lower value; viability: measured here: HepG2 viability without parasites.
For `Cc1c(N(C)C)c(=O)n(-c2ccccc2)n1C`, the parasite load remaining is 18.2% (inactive) and 103% (inactive) and 38% (inactive); the viability – broadly, a read-out of living cells in per cent, often relative to untreated cells – was 52.4% and 97.7% and 84.1%.
For the compound `O=C(O)[C@@H]1[C@H]2C[C@H]3c4[nH]c5ccccc5c4CCN3C[C@@H]2CC[C@@H]1O`, the parasite load remaining was 106% (inactive) and 85.7% (inactive); the viability was 104% and 83.6%.
For the compound `COc1cc(N)c(Cl)cc1C(=O)NC1CCN(Cc2ccccc2)CC1`, the parasite load remaining is 50.5% (inactive) and 24.1% (inactive) and 67.3% (inactive); the viability is 116% and 86.9% and 74.5%.
For the compound `Cc1cc2c(C(C)C)c(O)c(O)c(C=O)c2c(O)c1-c1c(C)cc2c(C(C)C)c(O)c(O)c(C=O)c2c1O`, the parasite load remaining is 56.7% (inactive) and the viability worked out at 83.7%.
As to `CC(C)(C(=O)c1cccnc1)c1cccnc1`, the parasite load remaining is 42.4% (inactive) and 90.8% (inactive) and 15.1% (inactive); the viability is 102% and 94.8% and 117%.
Take `CC1CC(OC(=O)C(O)c2ccccc2)CC(C)(C)N1C` (configuration not stated): the parasite load remaining is 101% (inactive) and the viability worked out at 101%.
In the case of `CCc1c(C)[nH]c2c1C(=O)C(CN1CCOCC1)CC2` (configuration not stated), the parasite load remaining was 36.3% (inactive) and 102% (inactive); the viability is 89.9% and 75.4%.
Turning to `CC(C)(C)NC(=O)[C@H]1CC[C@H]2[C@@H]3CC[C@H]4NC(=O)C=C[C@]4(C)[C@H]3CC[C@]12C`, the parasite load remaining is 85.8% (inactive) and 62.9% (inactive) and 31.1% (inactive); the viability was 103% and 63% and 78%.
For the compound `CCC(=O)O[C@]1(C(=O)SCF)[C@H](C)C[C@H]2[C@@H]3C[C@H](F)C4=CC(=O)C=C[C@]4(C)[C@@]3(F)[C@@H](O)C[C@@]21C`, the parasite load remaining is 82.3% (inactive) and 83.8% (inactive); the viability is 68.2% and 100%.
For the compound `Cc1c(Nc2ncccc2C(=O)O)cccc1C(F)(F)F`, the parasite load remaining is 99.9% (inactive) and 46.5% (inactive); the viability was 95.4% and 105%.
As to `CCOC(=O)OC(C)OC(=O)[C@@H]1N2C(=O)[C@@H](NC(=O)[C@H](N)c3ccccc3)[C@H]2SC1(C)C` (some centres not stated), the parasite load remaining was 83% (inactive) and 78.3% (inactive); the viability was 104% and 79.2%.
Consider `CCCOc1ccc(C(=O)OCCN(CC)CC)cc1N`, for which the parasite load remaining is 35.3% (inactive) and 89.5% (inactive) and 24.4% (inactive); the viability is 102% and 98.4% and 98.5%.
With `N#Cc1ccc(C(c2ccc(C#N)cc2)n2cncn2)cc1`, the parasite load remaining is 127% (inactive) and 107% (inactive) and 48.7% (inactive); the viability is 71.5% and 77.2% and 128%.
With `CCCCN(CCCC)CCC(O)c1cc2c(Cl)cc(Cl)cc2c2cc(C(F)(F)F)ccc12` (configuration not stated), the parasite load remaining is 57.2% (inactive) and the viability came out at 69.5%.
Take `CCN1CCN(C(=O)N[C@@H](C(=O)N[C@@H]2C(=O)N3C(C(=O)O)=C(CSc4nnnn4C)CS[C@H]23)c2ccc(O)cc2)C(=O)C1=O`: the parasite load remaining was 48.8% (inactive) and 79.5% (inactive) and 21.1% (inactive); the viability is 114% and 80.3% and 69%.
As for `CCC1=C(C)CN(C(=O)NCCc2ccc(S(=O)(=O)NC(=O)NC3CCC(C)CC3)cc2)C1=O` (configuration not stated), the parasite load remaining is 156% (inactive) and 92.3% (inactive) and 45.4% (inactive); the viability was 98.1% and 72.7% and 68.5%.
For the compound `CCOC(=O)n1ccn(C)c1=S`, the parasite load remaining was 106% (inactive) and 140% (inactive) and 85.8% (inactive); the viability is 108% and 84.5% and 77.4%.
For `CC(=O)OCC(=O)[C@@]1(O)[C@H](C)C[C@H]2[C@@H]3CCC4=CC(=O)C=C[C@]4(C)[C@@]3(F)[C@@H](O)C[C@@]21C`, the parasite load remaining was 64% (inactive) and 76.2% (inactive); the viability was 116% and 94.5%.
Turning to `COc1ccc(C(=O)c2ccccc2O)c(O)c1`, the parasite load remaining was 83.1% (inactive) and 102% (inactive) and 55.6% (inactive); the viability was 96.9% and 79.4% and 89.9%.
Take `C[C@@H]1C[C@H]2[C@@H]3C[C@H](F)C4=CC(=O)C=C[C@]4(C)[C@@]3(F)[C@@H](O)C[C@]2(C)[C@@]1(O)C(=O)CO`: the parasite load remaining is 102% (inactive) and the viability was 99.8%.
`COc1cc(C)nc(-n2nc(C)cc2OC)n1`: the parasite load remaining is 32% (inactive) and 118% (inactive) and 64.4% (inactive); the viability was 46.8% and 89.6% and 75.3%.
Regarding `CN1CCC(=C2c3ccccc3CCc3sccc32)CC1`, the parasite load remaining is 28.2% (inactive) and 50.3% (inactive) and 34.4% (inactive); the viability was 70.7% and 95.5% and 65.5%.
In the case of `COc1ncnc(NS(=O)(=O)c2ccc(N)cc2)c1OC`, the parasite load remaining was 74.2% (inactive) and 31.5% (inactive) and 37.8% (inactive); the viability is 68.7% and 97% and 73.5%.
Take `CC(C)N=C(N)/N=C(\N)Nc1ccc(Cl)cc1`: the parasite load remaining is 38.3% (inactive) and -0.12% (active); the viability is 66.1% and 93.4%.
In the case of `Cc1cccc(C)c1NC(=O)C(C)N` (configuration not stated), the parasite load remaining is 112% (inactive) and 108% (inactive); the viability is 79.8% and 73.3%.
On to `COc1cc(OC)c(C(=O)CCCN2CCCC2)c(OC)c1`, for which the parasite load remaining was 144% (inactive) and 82.2% (inactive) and 102% (inactive); the viability was 95.2% and 73.3% and 68.5%.
Turning to `CCOc1cc(CC(=O)N[C@@H](CC(C)C)c2ccccc2N2CCCCC2)ccc1C(=O)O`, the parasite load remaining is 85.6% (inactive) and 16.6% (inactive) and 98.7% (inactive); the viability was 77.8% and 183% and 76.2%.
As to `O=C(O)/C=C/c1ccc(Cn2ccnc2)cc1`, the parasite load remaining is 92.2% (inactive) and 85.3% (inactive) and 50.2% (inactive); the viability was 79.5% and 65.9% and 102%.
On to `Nc1ncnc2c1ncn2[C@@H]1O[C@H](COP(=O)(O)O)[C@@H](O)[C@H]1O`, for which the parasite load remaining was 75.5% (inactive) and 87.1% (inactive); the viability is 125% and 81%.
As to `Nc1[nH]c(=O)ncc1F`, the parasite load remaining was 85.3% (inactive) and 51.1% (inactive) and 109% (inactive); the viability was 93.3% and 117% and 86.7%.
For the compound `Nc1ccc(S(=O)(=O)Nc2ccc(Cl)nn2)cc1`, the parasite load remaining was 128% (inactive) and 127% (inactive) and 54.3% (inactive); the viability is 105% and 69.3% and 92.4%.
On to `CC[C@]12CCCN3CCc4c(n(c5ccccc45)[C@@](O)(C(=O)OC)C1)[C@@H]32`, for which the parasite load remaining was 27.1% (inactive) and 109% (inactive); the viability was 48.5% and 87%.
